# Source: PubChem (National Center for Advancing Translational Sciences (NCATS))
# TDP1 inh – qHTS Assay for Inhibitors of Tyrosyl-DNA Phosphodiesterase (TDP1). Tyrosyl-DNA phosphodiesterase 1 (Homo sapiens), Q9NUW8. recombinant TDP1, AlphaScreen DNA substrate cleavage. Potency, µM (titrated, usually from 130 µM), without a hit: top-dose activity change, negative = inhibition, usual class: inhibitors. 0.28% of 350,000 active; further: potency means the concentration at half of the fitted maximal effect; nearly all actives have a fitted effect of over 40% in size
# Target sequence (Q9NUW8 whole entry, looked up): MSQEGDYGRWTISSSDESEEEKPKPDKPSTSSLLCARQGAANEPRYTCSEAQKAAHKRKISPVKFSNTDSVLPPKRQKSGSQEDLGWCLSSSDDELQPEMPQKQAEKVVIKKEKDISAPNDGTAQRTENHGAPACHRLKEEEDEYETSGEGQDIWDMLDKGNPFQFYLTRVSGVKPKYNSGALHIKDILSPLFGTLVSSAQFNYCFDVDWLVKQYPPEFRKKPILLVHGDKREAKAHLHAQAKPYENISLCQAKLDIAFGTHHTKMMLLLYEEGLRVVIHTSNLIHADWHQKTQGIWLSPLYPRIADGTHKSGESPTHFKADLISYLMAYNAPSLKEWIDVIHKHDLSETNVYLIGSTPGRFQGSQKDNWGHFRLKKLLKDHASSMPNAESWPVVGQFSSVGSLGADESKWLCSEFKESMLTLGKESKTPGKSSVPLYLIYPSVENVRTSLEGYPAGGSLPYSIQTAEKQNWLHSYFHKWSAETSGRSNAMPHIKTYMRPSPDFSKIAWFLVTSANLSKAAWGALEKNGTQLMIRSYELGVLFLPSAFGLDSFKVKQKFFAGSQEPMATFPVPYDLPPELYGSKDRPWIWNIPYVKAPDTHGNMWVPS
#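 Recombinant human Tdp1 (E. coli-expressed, 1 nM final) preincubated with compounds 15 min at room temperature, then 5'-biotin/3'-phosphotyrosine-FITC DNA substrate (15 nM final) added for 5 min. AlphaScreen beads (10 ug/ml final) added 10 min; cleavage lowers signal.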
# Six1-Eya2 inh – qHTS Assay for Inhibitors of the Six1/Eya2 Interaction. Homeobox protein SIX1 (Homo sapiens) + Protein phosphatase EYA2 (Homo sapiens), …. AID 651725, 2012. 0.56% of 360,000 active. activity change, % (concentration not given with the values). AlphaScreen GST-Six1/His-Eya2 binding, biochemical; active compounds read low; in the data active means activity change below about -65%; inconclusive means mostly about -30% to -63%
#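 Six1/Eya2 binding was read as AlphaScreen signal after compounds were pinned into GST-Six1 plus His-tagged Eya2 (5X stock 250/500 nM) in pH 8.0 Tris/NaCl/TCEP buffer, beads added, then incubated 1 h, 37 C, dark.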
# CtBP-E1A blk – qHTS Assay for Inhibitors of the CtBP/E1A Interaction; CtBP / adenovirus E1A interaction (AlphaScreen); AlphaScreen GST-E1A/His-CtBP binding, 1536-well; active compounds read low; activity change, % (test concentration not listed); 0.49% of 340,000 active; AID 651724, 2012; in the data active means activity change below about -65%; inconclusive means mostly about -30% to -63%
#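 AlphaScreen with 125 nM GST-E1A and 125 nM His-CtBP (5X stocks) in Tris pH 8.0, 300 mM NaCl, BSA, Tween 20, TCEP. Compounds preincubated 2 h at 37 deg C, then glutathione donor/nickel acceptor beads added for 1 h at 37 deg C in dark.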
# DT40 TDP1 CPT – qHTS for Inhibitors of human tyrosyl-DNA phosphodiesterase 1 (TDP1): qHTS in cells in presence of CPT | chicken DT40 Tdp1-/-;hTDP1 cells + 20 nM CPT, ATP luminescence, 48 h | Potency, µM (series often up to 46.2 µM), for inactives: top-dose activity change, negative = growth inhibition, hits mostly inhibitors | 12% of 420,000 active; further: potency means the concentration at half of the fitted maximal effect; nearly all actives have a fitted effect of over 55% in size
#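 Chicken DT40 Tdp1-/- cells stably complemented with human TDP1 were seeded at 400 cells/well in medium containing 20 nM camptothecin, exposed to pin-transferred compounds, and grown at 37 °C for at least 48 hr. Viability was read as ATP luminescence.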
# TDP1 cell noCPT – qHTS for Inhibitors of human tyrosyl-DNA phosphodiesterase 1 (TDP1): qHTS in cells in absence of CPT | DT40 Tdp1-/- hTDP1 cells, no CPT, ATP luminescence, 48 h | Potency, µM (top dose mostly 46.2 µM), for inactives: at the top dose activity change, negative = growth inhibition, hits mostly inhibitors | 15% of 420,000 active; further: potency means the concentration at half of the fitted maximal effect; nearly all actives have a fitted effect of over 55% in size
#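 Camptothecin absent (DMSO only). Human TDP1-complemented DT40 knockout cells, 400 cells/well, 37 °C for minimum 48 hr; ATP measured via CellTiter-Glo, 30 min dark incubation, luminescence.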
# IL-1B inflam inh – qHTS for Inhibitors of Inflammasome Signaling: IL-1-beta AlphaLISA Primary Screen; THP-1 LPS/ATP IL-1B secretion, AlphaLISA, 16 h; active compounds read low; activity change, % at 57.5 µM; 4.7% of 360,000 active; in the data active means activity change below about -50%; inconclusive means mostly about -30% to -49%
#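 THP-1 cells pretreated 1 hr with compounds (up to 57.5 uM final), then stimulated with LPS (250 ng/mL final) plus ATP (1.25 mM final); secreted IL-1B measured by AlphaLISA after 16 hr, decreased signal indicating inhibition.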
# * hit, by the source's call; ? = inconclusive; / = not tested or not shown; [ ] = remark or other dose. Rows were chosen to be rich in hits. Some 18% of all compounds tested hit in one or more screens of this group. Unless noted, the call rests on the fitted dose curve; in most records, active means well fitted curve in the direction sought with a large enough effect; inconclusive means small, poorly fitted or top-dose-only effect, or another doubt; inactive means no such curve, though single readings can be large; an effect the other way counts as inactive or inconclusive. On the % scale 0 is the no-effect control and ±100 the full control effect.
SMILES,TDP1 inh,Six1-Eya2 inh,CtBP-E1A blk,DT40 TDP1 CPT,TDP1 cell noCPT,IL-1B inflam inh
CN1CCN(NC(=O)Nc2ccc(Br)cc2Cl)CC1,5%[56.1 µM],-16,0,-8%,-4%,-50*
O=C(C1COc2ccccc2O1)N1CCCC1 (configuration not stated),0%,-1,1,-9%,3%,13
CCCCCCc1nc2nc(Cl)c(Cl)nc2[nH]1,/,4,-3,18µM*,8.2µM*,11
Cc1ccc(C)c(OCCn2cc(/C=C(\C#N)C(=O)NCC3CCCO3)c3ccccc32)c1 (configuration not stated),3%,-7,-7,?,?,?
COC(=O)Cc1ccc(NC(=S)N2CCN(c3cccc(O)c3)CC2)cc1,-1%,4,13,16µM*,13µM*,?
O=[N+]([O-])c1ccc(/C=[N+](\[O-])[C@@H]2CCCC[C@@H]2/[N+]([O-])=C/c2ccc([N+](=O)[O-])o2)o1,/,4,4,7.3µM*,10µM*,-92*
COc1ccc(-c2c(C)c3ccc(O)c(CN4CCCC4)c3oc2=O)cc1,5%,/,/,?,15µM*,/
COc1ccccc1C(=O)NC(=S)Nc1ccc(Cc2ccncc2)cc1,/,-9,/,?,18µM*,29
O=C(Nc1ccc(Cc2ccncc2)cc1)c1ccc(Br)o1,3%,-3,-2,-7%,-17%,?
CCc1nnc(NC(=O)c2cc(S(=O)(=O)N(CC)CC)ccc2Cl)s1,0%,-3,2,-13%,-12%,0
Cc1nn(C)cc1CN(C)Cc1c(C(=O)N(C)Cc2ccccc2)nc2ccccn12,6%,6,0,?,?,18
CCN(CC)C(=O)c1ncn2c1C(=O)N(C)CC2,/,0,0,-6%,-4%,-20
CCN(c1ccccc1)c1ncnc2c1cnn2-c1ccc(OC)cc1,5%,/,/,8.2µM*,5.2µM*,/
COc1cccc(Oc2cc(NN3CCCCC3)c([N+](=O)[O-])cc2[N+](=O)[O-])c1OC,/,-16,-21,?,-17%,-4
COc1ccc(NS(=O)(=O)c2cccc(C(=O)N/N=C(/C)c3ccc(-n4ccnc4)cc3)c2)cc1,/,3,-7,-20%,-12%,48
O[C@@H]1CN(Cc2cccs2)[C@@H](c2ccc(Cl)cc2)C[C@H]1n1cc(-c2ccc(F)cc2)nn1,/,5,2,?,23µM*,-2
CCCCNC(=S)N(C)/N=C/c1c(F)c(F)c(F)c(F)c1F,-3%,12,-2,-1%,?,-104*
COc1ccc(-c2cn3cc(C(F)(F)F)cc(Cl)c3n2)cc1,/,0,-2,?,18µM*,58
Cc1ccc2nc(NC(=O)CSc3nccn3Cc3ccccc3)sc2c1,8%,/,/,26µM*,?,/
COc1ncnc2c1ncn2CCCNC1CCN(Cc2ccccc2)CC1,/,3,6,6%,?,?
COc1cc(-c2nnc(NC(=O)CCS(=O)(=O)c3ccc(F)cc3)o2)cc(OC)c1OC,1%,4,-7,?,18µM*,6
CC(C)CCC(C)NC(=O)CN1C(=O)NC(C)(c2ccc3ccccc3c2)C1=O (configuration not stated),0%,-5,0,?,-23%,?
N#C/C(=C\c1coc2ccc(O)cc2c1=O)C(=O)Nc1nc2ccccc2s1,/,-75*,-87*,9.2µM*,?,13
CCOC(=O)N(NC(=O)C(O)(c1ccccc1)c1ccccc1)c1ccccc1,3%,14,12,-19%,26µM*,-6
COc1ccc(C(=O)c2c(C)c3ccccc3n2CC(O)CNC(C)C)cc1 (configuration not stated),3%,0,-21,?,23µM*,?
SMILES,TDP1 inh,Six1-Eya2 inh,CtBP-E1A blk,DT40 TDP1 CPT,TDP1 cell noCPT,IL-1B inflam inh
COc1ccc(C2C=C(c3ccc(Cl)cc3)Nc3nc(NC(=O)CCC(=O)O)nn32)cc1 (configuration not stated),0%,/,/,6%,-25%,/
COc1ccccc1-c1cn(C(C)(C)C)nc1C,1%,9,-5,20%,-12%,-4
COCCn1c(=NC(=O)CSCC(=O)NC2CCCCC2)sc2cc(OC)ccc21,4%,7,2,23µM*,21µM*,-21
Clc1ccc2ncnc(NCc3ccc4c(c3)OCO4)c2c1,7%,/,/,3.2µM*,2.5µM*,/
O=c1cnc2cnc(Nc3ccccc3)nc2n1C[C@H]1CCCO1,/,/,/,8.2µM*,9.2µM*,/
CC1=C(C(=O)Nc2ccc(C)cc2C)C(c2cccn2C)n2ncnc2N1 (configuration not stated),-2%,/,/,-2%,-23%,/
CC(C)(C)NC(=O)CSC(=Nc1cccc(F)c1)NC#N,5%,-2,-3,?,?,-97*
CC[C@]12c3[nH]c4ccc(Cl)cc4c3CCN1C(=O)[C@@H](CC(=O)NC(C)(C)C)C[C@@H]2C(=O)N1CCN(C(=O)c2ccco2)CC1,2%[56.1 µM],-5,-6,15µM*,18µM*,-3
CN(Cc1nccn1C)C(=O)CC1C(=O)NCCN1CC(c1ccccc1)c1ccccc1 (configuration not stated),0%,-7,4,-7%,-28%,?
O/N=C(\Cn1ccnc1)c1ccccc1,/,2,8,3%,-11%,18
Cc1ccc(NC(=O)C2CCCN2C(=O)NC2CCCCC2)cc1 (configuration not stated),-2%,11,3,5%,11%,13
O=C(Nc1cc(Cl)ccc1-n1cncn1)c1ccc([N+](=O)[O-])s1,8%,-5,-14,7.3µM*,?,23
Cc1cc(C)c(NC(=S)NC(=O)c2ccc(-c3ccccc3)cc2)c(C)c1,3%,-17,-6,?,21µM*,-17
Cc1cc(C)c(OCCN2CCCC2)c(Cl)c1,/,2,/,-3%,-23%,-6
